According to PubChem BioAssay:
Calls of active or inactive are those of the source.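 The calls were made as follows, unless noted: active = visual image review flags a hit and inhibition of aggregation exceeds 20%; inconclusive = visual hit but inhibition at or below 20%; inactive = no hit on visual image review.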

Assay: inhibitors of TNFa-induced NFkB p65 translocation, primary screen, imaging, HUVEC, MLSMR starter and 10KST1 sets (AID 438;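 active = inhibition above 20% together with a positive visual image hit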;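 also: compound added about 3h40 before a 20 min TNFalpha stimulation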;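 as to inhibition: signal is the nuclear over cytoplasmic p65 intensity ratio per well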)
Conditions: HUVEC TNFa-induced p65 nuclear translocation; cell count: measured here: nuclei count (cytotoxicity indicator), at 2.08 µM; inhibition: at 2 µM, stronger effect = higher value, 0% TNFa-plus-vehicle, 100% no-TNFa wells

SMILES	inhibition	cell count
N#Cc1c(/N=C/c2ccco2)sc2c1CCC2	11.9% (inactive)	657
Cc1cccc(C)c1OCc1nnc2c3cnn(C)c3ncn12	8.1% (inactive)	456
Cc1cc2ncn(C(=O)N3CCOCC3)c2cc1C	-2.5% (inactive)	309
COCCCn1c2nc3ccccc3nc2c2c(=O)n(-c3ccccc3OC)cnc21	6.3% (inactive)	334
Cc1nc2ccc(NC(=O)N3CCSCC3)cc2s1	-0.4% (inactive)	710
CCn1c(SCC(=O)NCc2ccco2)nc2c(c1=O)SC(C)C2 (stereo not given)	8.3% (inactive)	368
COc1nc(OC)nc(N2CCC(NC(=O)C(Cc3ccc(C(C)C)cc3)NC(C)=O)CC2)n1 (stereo not given)	-5.5% (inactive)	800
Cc1nc2ccccn2c1C(=O)NCCCN1CCOCC1	-7.5% (inactive)	521
CN1C(=O)CC(C(=O)Nc2ccc(F)cc2)SC1=Nc1ccc2c(c1)OCO2 (stereo not given)	-5.4% (inactive)	715
Clc1ccc(Cl)c(-c2nn3c(COc4ccccc4)nnc3s2)c1	-5% (inactive)	678
c1ccc(-n2nnnc2OCCOc2nnnn2-c2ccccc2)cc1	-10.5% (inactive)	172
c1ccc(CNc2ccc3c(c2)ncn3C2CCCCC2)nc1	-4.9% (inactive)	171
Cn1c(Cc2csc(N)n2)nnc1SCC(=O)NCc1ccccc1	7.3% (inactive)	447
CC(=O)c1cc2c(=O)c3cc(C)ccc3oc2nc1C	5.3% (inactive)	410
O=C(Nc1cccnc1N1CCOCC1)c1ccco1	-0.3% (inactive)	579
Cc1ccc(NC(=O)Cn2cccc2)cc1Cl	-12.9% (inactive)	655
Cc1cc(NC(=O)Cn2cnc3c(cnn3C(C)(C)C)c2=O)no1	1.1% (inactive)	645
CCCn1c2c(c(O)c(C(=O)NC)c1=O)CCCC2	3.4% (inactive)	323
CCOC(=O)c1ccc(NC(=O)CC2SC(=NC)N(C)C2=O)cc1 (stereo not given)	14.6% (inactive)	401
CCCn1c2ccccc2c2nnc(SCC(=O)Nc3ncccn3)nc21	-4.4% (inactive)	696

SMILES	inhibition	cell count
c1ccc(-c2cc(-c3nc(-c4ccccn4)no3)c3ccccc3n2)cc1	7.6% (inactive)	469
O=C(O)C1CCCN1C(=O)Nc1ccc(F)cc1 (stereo not given)	-32.6% (inactive)	543
COc1ccc(Nc2nc(OC)nc(N3CCN(c4ccc(OC)cc4)CC3)n2)cc1	-0.5% (inactive)	646
CCCC1CC(C)(C(=O)Cn2[nH]c(=O)ccc2=O)OC1=O (stereo not given)	-22.2% (inactive)	580
CCOC(=O)N1CCN(C(=O)c2ccc3nc4cc(Cl)ccc4c(=O)n3c2)CC1	-8.8% (inactive)	726
CCCCCOC(=O)CSc1nnc(-c2cc(OC)c(OC)c(OC)c2)o1	-21.6% (inactive)	747
Cc1cc(=O)n(CC(C)C)c(O)c1C#N	1.5% (inactive)	432
Oc1ccccc1C1=Nc2nc3ccccc3n2C(c2ccccc2)C1 (stereo not given)	6.8% (inactive)	579
O=S(=O)(c1ccc2c(c1)OCCO2)N(Cc1ccc(F)cc1)Cc1nnc(-c2cccs2)o1	-21.4% (inactive)	383
CCCNC(=O)c1c(N)n(-c2cc(OC)cc(OC)c2)c2nc3ccccc3nc12	-7% (inactive)	587
COc1ccc2cc(C#N)c(NC(C)C)nc2c1	3.6% (inactive)	481
Cc1c(NC(=O)CN2c3cccc4cccc(c34)S2(=O)=O)c(=O)n(-c2ccccc2)n1C	-7.1% (inactive)	721
COc1ccc(C2CC(=O)c3c(C)nc(N4CCN(c5ccccc5)CC4)nc3C2)cc1 (stereo not given)	5.6% (inactive)	598
COc1cc(CC(=O)NCc2ccc3c(c2)OCO3)cc(OC)c1OC	-7.8% (inactive)	698
O=C(CCCC(=O)N(CC(=O)NC1CCCCC1)Cc1ccc2c(c1)OCO2)Nc1ccccn1	4.2% (inactive)	395
CCCOc1ccc(/C(O)=C2/C(=O)C(=O)N(CCCOC)C2c2ccncc2)cc1 (stereo not given)	5.8% (inactive)	593
Cc1cc(NC(=O)CCC(=O)N(CCc2ccccc2)C(C(=O)NC2CCCC2)c2ccco2)no1 (stereo not given)	-7.5% (inactive)	592
CCC(=O)OC1(C#CCOc2ccc(OC)cc2)CCN(C)CC1	-6.5% (inactive)	393
CCCS(=O)(=O)N1CCC(C(=O)N2CCCC2)CC1	-9.9% (inactive)	657
O=C(CS(=O)(=O)Cc1ccccc1)N1CCc2ccccc2C1	-0.7% (inactive)	753

Assay: inhibitors of mutant huntingtin aggregation, primary screen, imaging, exon1htt(103Q)mCFP cells, high-content imaging (AID 483);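 also: compound exposure lasted 3 days before fixation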;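 as to nuclei count: percent of the per-plate median nuclei count of sample wells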
Conditions: exon1htt(103Q)mCFP cell line, aggregate imaging, at 2 µM; inhibition of aggregation: stronger effect = higher value; nuclei count: measured here: cell count, toxicity

SMILES	nuclei count	inhibition of aggregation
N#Cc1c(/N=C/c2ccco2)sc2c1CCC2	105%	0.6% (inactive)
Cc1cccc(C)c1OCc1nnc2c3cnn(C)c3ncn12	97.5%	-5.7% (inactive)
Cc1cc2ncn(C(=O)N3CCOCC3)c2cc1C	97.2%	27.9% (inactive)
COCCCn1c2nc3ccccc3nc2c2c(=O)n(-c3ccccc3OC)cnc21	98.2%	-5.4% (inactive)
Cc1nc2ccc(NC(=O)N3CCSCC3)cc2s1	111%	-7.6% (inactive)
CCn1c(SCC(=O)NCc2ccco2)nc2c(c1=O)SC(C)C2 (stereo not given)	101%	-2.9% (inactive)
COc1nc(OC)nc(N2CCC(NC(=O)C(Cc3ccc(C(C)C)cc3)NC(C)=O)CC2)n1 (stereo not given)	119%	-37.6% (inactive)
Cc1nc2ccccn2c1C(=O)NCCCN1CCOCC1	102%	3% (inactive)
CN1C(=O)CC(C(=O)Nc2ccc(F)cc2)SC1=Nc1ccc2c(c1)OCO2 (stereo not given)	117%	11.5% (inactive)
Clc1ccc(Cl)c(-c2nn3c(COc4ccccc4)nnc3s2)c1	104%	-9.4% (inactive)
c1ccc(-n2nnnc2OCCOc2nnnn2-c2ccccc2)cc1	102%	11.5% (inactive)
c1ccc(CNc2ccc3c(c2)ncn3C2CCCCC2)nc1	78.3%	20% (inactive)
Cn1c(Cc2csc(N)n2)nnc1SCC(=O)NCc1ccccc1	95.3%	9.5% (inactive)
CC(=O)c1cc2c(=O)c3cc(C)ccc3oc2nc1C	93.5%	7.1% (inactive)
O=C(Nc1cccnc1N1CCOCC1)c1ccco1	104%	4.6% (inactive)
Cc1ccc(NC(=O)Cn2cccc2)cc1Cl	115%	7% (inactive)
Cc1cc(NC(=O)Cn2cnc3c(cnn3C(C)(C)C)c2=O)no1	113%	-5.1% (inactive)
CCCn1c2c(c(O)c(C(=O)NC)c1=O)CCCC2	101%	-3.3% (inactive)
CCOC(=O)c1ccc(NC(=O)CC2SC(=NC)N(C)C2=O)cc1 (stereo not given)	103%	-8.2% (inactive)
CCCn1c2ccccc2c2nnc(SCC(=O)Nc3ncccn3)nc21	53.5%	-41% (inactive)

SMILES	nuclei count	inhibition of aggregation
c1ccc(-c2cc(-c3nc(-c4ccccn4)no3)c3ccccc3n2)cc1	101%	-4.3% (inactive)
O=C(O)C1CCCN1C(=O)Nc1ccc(F)cc1 (stereo not given)	91.3%	13.6% (inactive)
COc1ccc(Nc2nc(OC)nc(N3CCN(c4ccc(OC)cc4)CC3)n2)cc1	93.5%	-13.1% (inactive)
CCCC1CC(C)(C(=O)Cn2[nH]c(=O)ccc2=O)OC1=O (stereo not given)	120%	-42.5% (inactive)
CCOC(=O)N1CCN(C(=O)c2ccc3nc4cc(Cl)ccc4c(=O)n3c2)CC1	118%	-19.4% (inactive)
CCCCCOC(=O)CSc1nnc(-c2cc(OC)c(OC)c(OC)c2)o1	116%	16.3% (inactive)
Cc1cc(=O)n(CC(C)C)c(O)c1C#N	94.3%	9.1% (inactive)
Oc1ccccc1C1=Nc2nc3ccccc3n2C(c2ccccc2)C1 (stereo not given)	107%	3.6% (inactive)
O=S(=O)(c1ccc2c(c1)OCCO2)N(Cc1ccc(F)cc1)Cc1nnc(-c2cccs2)o1	106%	-14.7% (inactive)
CCCNC(=O)c1c(N)n(-c2cc(OC)cc(OC)c2)c2nc3ccccc3nc12	93.7%	3% (inactive)
COc1ccc2cc(C#N)c(NC(C)C)nc2c1	96.4%	-25.6% (inactive)
Cc1c(NC(=O)CN2c3cccc4cccc(c34)S2(=O)=O)c(=O)n(-c2ccccc2)n1C	103%	1.4% (inactive)
COc1ccc(C2CC(=O)c3c(C)nc(N4CCN(c5ccccc5)CC4)nc3C2)cc1 (stereo not given)	109%	-5.3% (inactive)
COc1cc(CC(=O)NCc2ccc3c(c2)OCO3)cc(OC)c1OC	142%	-5.2% (inactive)
O=C(CCCC(=O)N(CC(=O)NC1CCCCC1)Cc1ccc2c(c1)OCO2)Nc1ccccn1	91%	-3% (inactive)
CCCOc1ccc(/C(O)=C2/C(=O)C(=O)N(CCCOC)C2c2ccncc2)cc1 (stereo not given)	97.6%	4% (inactive)
Cc1cc(NC(=O)CCC(=O)N(CCc2ccccc2)C(C(=O)NC2CCCC2)c2ccco2)no1 (stereo not given)	102%	-11.5% (inactive)
CCC(=O)OC1(C#CCOc2ccc(OC)cc2)CCN(C)CC1	113%	-20.2% (inactive)
CCCS(=O)(=O)N1CCC(C(=O)N2CCCC2)CC1	96.1%	-6.5% (inactive)
O=C(CS(=O)(=O)Cc1ccccc1)N1CCc2ccccc2C1	97.8%	13.8% (inactive)
